The source of these data is PubChem BioAssay (NCI).

About 83,000 compounds went through this panel and 20% of them were active in at least one assay; those are over-represented in the sample as a whole.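 In brief: 96-well plates, 48 h treatment, single concentration, percent growth endpoint.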 Active and inactive are the calls of the source. How the source made its calls: active means growth percent below 10; inactive means the rest.

The first experiment has as its system SN12C renal. Kind of experiment: NCI-60 one-dose screen, 48 h (100 = growth as untreated, 0 = no growth, -100 = all killed). The note with it: 10 µM unless noted.
Regarding `COc1cc(CCn2nnc3c(NCCCCO)ncnc32)cc(OC)c1`, the growth was 102% (inactive).

With `C/C(=C\c1csc(C)n1)[C@@H]1C[C@@H]2O[C@]2(C)CCC[C@H](C)[C@H](O)[C@@H](C)C(=O)C(C)(C)[C@@H](O)CC(=O)N1`, the growth is -81.1% (active). Turning to `COc1ccc(S(=O)(=O)N2CCN(c3cc4c(cc3F)c(=O)c(C(=O)O)cn4C3CC3)CC2)c(OC)c1`, the growth is 90.7% (inactive). On to `CC[C@]1(O)C[C@@H]2CN(Cc3c([nH]c4ccccc34)[C@@](C(=O)OC)(c3cc4c(cc3OC)N(C)[C@H]3[C@@](O)(C(=O)OC)[C@H](OC(C)=O)[C@]5(CC)[C@@H]6C[C@@H]6CN6CC[C@]43[C@@H]65)C2)C1`, for which the growth is 34.1% (inactive). Same read-out and setting: as for `COC1=CC(c2ccc[nH]2)=N/C1=C\c1[nH]c(C)c(C(=O)CCCCC(=O)Oc2ccc3c(c2)CCC2C3CC[C@]3(C)[C@@H](O)CC[C@@H]23)c1C` (stereo partly drawn), the figure is 58.8% (inactive). The same measure, in the same setting: next, `N#Cc1ncc(-c2ccc(F)c(F)c2F)c(NC2CCCCCC2)n1`: 78.2% (inactive); `O=C(O)c1cn(C2CC2)c2cc(N3CCN(S(=O)(=O)c4ccc(Cl)c(Cl)c4)CC3)c(F)cc2c1=O`: 10.4% (inactive). On the same count and under the same terms, as for `CCCCCCCCCCCCOB(OCCCCCCCCCCCC)OCCCCCCCCCCCC`, the figure is 95.8% (inactive). Take `CNC(C)=O`: the growth is 100% (inactive). The same measure, in the same setting: as for `COc1cc2nc(N3CCC[C@@H](NC4=CC(=O)c5ccccc5C4=O)C3)nc(N)c2cc1OC`, the figure is 95.9% (inactive); as for `COC(=O)[C@H]1[C@H](OC)[C@@H](OC(=O)/C=C/c2ccncc2)CC2CN3CCc4c([nH]c5cc(OC)ccc45)[C@@H]3C[C@@H]21` (stereo partly drawn), 70.2% (inactive); as for `Clc1nc(-c2cccnc2)nc2sc3c(c12)CCCCCC3`, 99.6% (inactive).

For `O=c1oc2cc(OS(=O)(=O)c3ccc(F)cc3)ccc2c2c1CCCCC2`, the growth was 70.1% (inactive). On to `CC(=O)C1CCC(C)=CC1=O` (stereo not drawn), for which the growth was 99% (inactive).

The test system of the next experiment is UO-31 renal. The description is as above. As to conditions: 10 µM unless noted.
Take `Cc1cc(C)c(S(=O)(=O)N2CCN(c3cc4c(cc3F)c(=O)c(C(=O)O)cn4C3CC3)CC2)c(C)c1`: the growth is 16.1% (inactive).

As for `CCn1cc(C(=O)O)c(=O)c2cc(F)c(N3CCN(S(=O)(=O)c4ccc(OC)c(OC)c4)CC3)cc21`, the growth is 62.1% (inactive).

`Cc1ccc(S(=O)(=O)OCC(=O)Nc2ccc(C(=O)O)c(O)c2)cc1`: the growth was 53% (inactive). Still for that read-out and setting: next, `O=S(=O)(c1ccccc1)n1ccc(-c2ccc3c(c2)CCO3)n1`: 51% (inactive); `Clc1ccc(-c2nc(-c3ccco3)cn3ccnc23)cc1`: 7.06% (active).

Regarding `CCn1cc(C(=O)O)c(=O)c2cc(F)c(N3CCN(S(=O)(=O)c4cccc5ccccc45)CC3)cc21`, the growth was -19.7% (active). On the same count and under the same terms, as for `O=P([O-])(O)OP(=O)([O-])O.[NH-][C@H]1CCCC[C@@H]1[NH-].[OH-].[OH-].[Pt+4]`, the figure is 96.6% (inactive); as for `O=C(CC(O)c1ccncc1)c1ccccc1` (stereo not drawn), 49.7% (inactive). Same read-out and setting: as for `O=c1oc2c([nH]c3ccc4ccccc4c32)c2ccccc12`, the figure is 128% (inactive); as for `Nc1c(C(=O)Nc2ccccc2)sc2nc3c(cc12)CCC3`, 80.9% (inactive); as for `COc1ccc(C2CC(c3cccs3)=NN2c2ccc(S(=O)(=O)NC(=O)NCc3cccc(OC)c3)cc2)cc1` (stereo not drawn), 87.2% (inactive). As for `COc1cc(NC(=O)CSc2nc3ccc(C)cc3c(=O)n2-c2ccccc2)cc(OC)c1OC`, the growth is 51% (inactive).

Regarding `Cc1ccc(S(=O)(=O)OC2COCOC2C(OS(=O)(=O)c2ccc(C)cc2)C2OCOCC2OS(=O)(=O)c2ccc(C)cc2)cc1` (stereo not drawn), the growth was 95.8% (inactive). Still for that read-out and setting: as for `CC(=O)Nc1ccc(S(=O)(=O)N2C(=O)CCC2C(=O)Nc2ccc(Br)cc2)cc1` (stereo not drawn), the figure is 21.9% (inactive). Still for that read-out and setting: as for `O=C(O)c1ccc(-n2c(=O)c3ccccc3c3ccccc3c2=O)cc1`, the figure is 74.8% (inactive); as for `CS(=O)(=O)N(c1cc(-c2ccc3ncnc(Nc4cccc(Cl)c4)c3c2)cnc1Cl)S(C)(=O)=O`, 2.2% (active); as for `CN(C)c1ncc(-c2ccc(C(F)(F)F)cc2)c(NC2CCCCCC2)n1`, 31% (inactive). Take `O=S(=O)(NCCNc1cc(-c2cn(-c3ccccc3)nc2-c2ccccc2)ccn1)c1cccc2ccccc12`: the growth is 22.3% (inactive). For `CC/C=C\C[C@H](O)C/C=C1/C(=O)C(Cl)=C[C@@H]1C/C=C\CCCC(=O)O`, the growth was 64.2% (inactive). On to `CC[C@H](C)[C@@H]1NC(=O)[C@H]([C@@H](C)O)NC(=O)C(Cc2ccccc2)NC(=O)[C@@H]2CCCN2C(=O)C(C(C)C)NC(=O)C(Cc2ccccc2)NC(=O)CNC(=O)[C@@H]2CCCN2C1=O` (stereo partly drawn), for which the growth is 36.8% (inactive). For `O=C(Nc1cc(C(F)(F)F)cc(C(F)(F)F)c1)Nc1ccc(OCc2nnc(-c3ccc(Cl)cc3)o2)c(F)c1`, the growth is -2.51% (active). As to `Oc1ccc(N=Cc2ccccc2)cc1`, the growth was 77.5% (inactive). The same measure, in the same setting: as for `Nc1ccccc1C#C/C=C\C#Cc1cccc(O)c1`, the figure is 12.4% (inactive). Still for that read-out and setting: next, `CCn1cc(C(=O)O)c(=O)c2cc(F)c(N3CCN(S(=O)(=O)c4ccc(Cl)cc4Cl)CC3)cc21`: -13.4% (active); `COc1cc(CNC(=O)CSc2nc3ccccc3c(=O)n2Cc2cc(OC)c(OC)c(OC)c2)cc(OC)c1OC`: 72.5% (inactive); `COc1cc(CCn2nnc3c(NCCCCO)ncnc32)cc(OC)c1`: 86.4% (inactive).

As to `C/C(=C\c1csc(C)n1)[C@@H]1C[C@@H]2O[C@]2(C)CCC[C@H](C)[C@H](O)[C@@H](C)C(=O)C(C)(C)[C@@H](O)CC(=O)N1`, the growth is -85.7% (active). Take `COc1ccc(S(=O)(=O)N2CCN(c3cc4c(cc3F)c(=O)c(C(=O)O)cn4C3CC3)CC2)c(OC)c1`: the growth is 53.2% (inactive).

Take `CC[C@]1(O)C[C@@H]2CN(Cc3c([nH]c4ccccc34)[C@@](C(=O)OC)(c3cc4c(cc3OC)N(C)[C@H]3[C@@](O)(C(=O)OC)[C@H](OC(C)=O)[C@]5(CC)[C@@H]6C[C@@H]6CN6CC[C@]43[C@@H]65)C2)C1`: the growth was 68.5% (inactive). As for `COC1=CC(c2ccc[nH]2)=N/C1=C\c1[nH]c(C)c(C(=O)CCCCC(=O)Oc2ccc3c(c2)CCC2C3CC[C@]3(C)[C@@H](O)CC[C@@H]23)c1C` (stereo partly drawn), the growth was 42.7% (inactive).

Take `N#Cc1ncc(-c2ccc(F)c(F)c2F)c(NC2CCCCCC2)n1`: the growth was 68.9% (inactive).

In the case of `O=C(O)c1cn(C2CC2)c2cc(N3CCN(S(=O)(=O)c4ccc(Cl)c(Cl)c4)CC3)c(F)cc2c1=O`, the growth was 10% (inactive). `CCCCCCCCCCCCOB(OCCCCCCCCCCCC)OCCCCCCCCCCCC`: the growth is 91.8% (inactive). The same measure, in the same setting: as for `CNC(C)=O`, the figure is 93.3% (inactive). `COc1cc2nc(N3CCC[C@@H](NC4=CC(=O)c5ccccc5C4=O)C3)nc(N)c2cc1OC`: the growth was 46% (inactive).

Turning to `COC(=O)[C@H]1[C@H](OC)[C@@H](OC(=O)/C=C/c2ccncc2)CC2CN3CCc4c([nH]c5cc(OC)ccc45)[C@@H]3C[C@@H]21` (stereo partly drawn), the growth was 56.9% (inactive). With `Clc1nc(-c2cccnc2)nc2sc3c(c12)CCCCCC3`, the growth was 101% (inactive).

With `O=c1oc2cc(OS(=O)(=O)c3ccc(F)cc3)ccc2c2c1CCCCC2`, the growth was 50.2% (inactive). For `CC(=O)C1CCC(C)=CC1=O` (stereo not drawn), the growth was 80.3% (inactive).
